# Measured values taken from article PMC7862700, “An all-to-all approach to the identification of sequence-specific readers for epigenetic DNA modifications on cytosine”.
# What was measured:
# Assay in all cases: DAPPL (digital affinity profiling via proximity ligation, sequencing); 10 mM Tris-HCl pH 7.5, 50 mM NaCl, 1 mM DTT, 4% glycerol, room temperature, 30 min; GST-TFs on glutathione beads, 16-mer random dsDNA library, 0.1% formaldehyde crosslink after washing; high values mean tight binding
# FLI1 = target: T1, FLI1 (Homo sapiens, UniProt Q01543 1-452); conditions: protein: recombinant; tags: N-terminal GST; dsDNA, one strand shown
# T1 sequence: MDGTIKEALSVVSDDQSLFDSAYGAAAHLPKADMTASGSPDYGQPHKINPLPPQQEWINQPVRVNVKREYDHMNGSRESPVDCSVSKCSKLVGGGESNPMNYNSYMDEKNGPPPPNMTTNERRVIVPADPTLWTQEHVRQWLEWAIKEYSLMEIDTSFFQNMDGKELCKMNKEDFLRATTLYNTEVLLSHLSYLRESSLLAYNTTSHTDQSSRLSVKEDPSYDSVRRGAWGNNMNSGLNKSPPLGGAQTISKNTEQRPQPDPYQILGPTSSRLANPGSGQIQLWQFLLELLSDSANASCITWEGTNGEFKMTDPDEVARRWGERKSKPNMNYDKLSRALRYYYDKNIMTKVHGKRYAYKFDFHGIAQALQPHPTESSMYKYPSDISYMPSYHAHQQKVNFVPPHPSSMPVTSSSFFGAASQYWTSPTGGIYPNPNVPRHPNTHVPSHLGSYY
# How it was run: (§1)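 Binding signal is given per hexamer as its read frequency for a factor divided by its frequency in the tag-only sample. GST-fused human transcription factors were expressed in yeast, captured on glutathione beads, barcoded with DNA and pooled with that sample, then incubated with 200 nmole of a 16-mer random double-stranded DNA library in Tris/NaCl/DTT/glycerol buffer for 30 min at room temperature. The pools were then washed, crosslinked, proximity-ligated, amplified by PCR and sequenced on an Illumina NextSeq500.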
# ELK1 = target: T2, ELK1 (Homo sapiens, UniProt P19419 1-428); conditions: protein: recombinant; tags: N-terminal GST; dsDNA, one strand shown
# T2 sequence: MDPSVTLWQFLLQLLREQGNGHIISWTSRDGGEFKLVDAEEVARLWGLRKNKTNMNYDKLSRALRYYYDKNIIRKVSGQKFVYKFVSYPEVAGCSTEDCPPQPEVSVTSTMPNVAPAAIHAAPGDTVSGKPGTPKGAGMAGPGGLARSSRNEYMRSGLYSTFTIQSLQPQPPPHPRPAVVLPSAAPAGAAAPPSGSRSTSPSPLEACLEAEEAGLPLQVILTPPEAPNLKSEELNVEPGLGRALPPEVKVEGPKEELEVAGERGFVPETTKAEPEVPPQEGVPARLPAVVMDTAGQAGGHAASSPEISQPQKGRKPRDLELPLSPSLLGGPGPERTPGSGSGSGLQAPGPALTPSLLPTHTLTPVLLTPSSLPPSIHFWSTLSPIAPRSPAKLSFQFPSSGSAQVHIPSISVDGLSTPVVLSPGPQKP
# How it was run: as §1
# GABPA = target: T3, GABPA (Homo sapiens, UniProt Q06546 1-454); conditions: protein: recombinant; tags: N-terminal GST; dsDNA, one strand shown
# T3 sequence: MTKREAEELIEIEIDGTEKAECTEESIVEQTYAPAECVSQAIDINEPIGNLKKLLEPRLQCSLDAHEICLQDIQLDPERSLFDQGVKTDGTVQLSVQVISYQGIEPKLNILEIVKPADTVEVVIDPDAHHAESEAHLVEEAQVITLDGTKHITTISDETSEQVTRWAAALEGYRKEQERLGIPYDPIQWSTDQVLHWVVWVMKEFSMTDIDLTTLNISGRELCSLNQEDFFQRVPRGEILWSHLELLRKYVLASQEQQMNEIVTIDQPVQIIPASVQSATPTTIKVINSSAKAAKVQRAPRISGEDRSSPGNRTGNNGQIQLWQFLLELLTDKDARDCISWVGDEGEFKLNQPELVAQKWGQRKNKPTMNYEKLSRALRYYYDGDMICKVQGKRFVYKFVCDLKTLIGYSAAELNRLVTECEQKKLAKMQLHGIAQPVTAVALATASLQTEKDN
# How it was run: as §1
# ERG = target: T4, ERG (Homo sapiens, UniProt P11308 1-479); conditions: protein: recombinant; tags: N-terminal GST; dsDNA, one strand shown
# T4 sequence: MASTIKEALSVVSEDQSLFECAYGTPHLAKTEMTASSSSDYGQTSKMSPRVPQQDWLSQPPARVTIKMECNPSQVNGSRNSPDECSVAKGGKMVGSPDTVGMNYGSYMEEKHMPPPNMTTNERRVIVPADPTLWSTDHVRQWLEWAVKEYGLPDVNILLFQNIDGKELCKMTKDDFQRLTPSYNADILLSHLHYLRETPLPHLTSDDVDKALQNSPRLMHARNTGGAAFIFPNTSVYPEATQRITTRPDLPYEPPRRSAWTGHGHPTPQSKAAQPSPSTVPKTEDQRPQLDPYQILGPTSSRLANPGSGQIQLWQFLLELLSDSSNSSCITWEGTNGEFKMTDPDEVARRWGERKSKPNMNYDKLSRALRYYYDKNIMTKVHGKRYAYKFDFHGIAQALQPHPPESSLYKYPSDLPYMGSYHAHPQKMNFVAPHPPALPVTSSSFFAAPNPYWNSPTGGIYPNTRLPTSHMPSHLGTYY
# How it was run: as §1
# ELF1 = ELF1 (Homo sapiens, UniProt P32519 1-619); conditions: protein: recombinant; tags: N-terminal GST; dsDNA, one strand shown
# Chain of ELF1 (P32519 whole entry): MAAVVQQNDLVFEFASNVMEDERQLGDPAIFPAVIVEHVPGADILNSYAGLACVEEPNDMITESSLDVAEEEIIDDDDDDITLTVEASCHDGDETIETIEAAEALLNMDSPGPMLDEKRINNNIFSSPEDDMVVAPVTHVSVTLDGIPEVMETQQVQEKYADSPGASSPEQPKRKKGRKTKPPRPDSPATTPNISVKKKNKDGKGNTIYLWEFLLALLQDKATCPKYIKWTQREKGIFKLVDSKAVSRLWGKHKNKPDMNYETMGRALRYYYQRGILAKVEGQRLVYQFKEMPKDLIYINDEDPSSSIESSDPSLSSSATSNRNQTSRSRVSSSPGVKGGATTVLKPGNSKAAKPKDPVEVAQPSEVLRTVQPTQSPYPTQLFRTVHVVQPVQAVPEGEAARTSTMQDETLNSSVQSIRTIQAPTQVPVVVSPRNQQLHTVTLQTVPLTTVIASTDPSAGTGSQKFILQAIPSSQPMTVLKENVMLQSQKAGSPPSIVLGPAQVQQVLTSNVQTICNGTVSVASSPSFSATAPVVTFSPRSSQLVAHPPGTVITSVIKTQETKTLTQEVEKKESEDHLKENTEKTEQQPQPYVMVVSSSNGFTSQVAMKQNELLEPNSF
# How it was run: as §1
# EHF = target: T5, EHF (Homo sapiens, UniProt Q9NZC4 1-300); conditions: protein: recombinant; tags: N-terminal GST; dsDNA, one strand shown
# T5 sequence: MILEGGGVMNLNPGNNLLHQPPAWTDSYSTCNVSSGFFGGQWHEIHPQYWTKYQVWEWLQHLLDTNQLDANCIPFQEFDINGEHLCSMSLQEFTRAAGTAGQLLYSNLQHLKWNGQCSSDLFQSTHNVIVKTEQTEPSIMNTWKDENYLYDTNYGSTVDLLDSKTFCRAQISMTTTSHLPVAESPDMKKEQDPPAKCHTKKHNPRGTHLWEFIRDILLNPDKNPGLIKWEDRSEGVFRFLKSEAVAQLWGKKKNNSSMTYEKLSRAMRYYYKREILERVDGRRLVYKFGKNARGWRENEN
# How it was run: as §1
# SPI1 = SPI1 (Homo sapiens, UniProt P17947 1-270); conditions: protein: recombinant; tags: N-terminal GST; dsDNA, one strand shown
# How it was run: as §1
# SPIB = SPIB (Homo sapiens, UniProt Q01892 1-262); conditions: protein: recombinant; tags: N-terminal GST; dsDNA, one strand shown
# Chain of SPIB (Q01892 whole entry): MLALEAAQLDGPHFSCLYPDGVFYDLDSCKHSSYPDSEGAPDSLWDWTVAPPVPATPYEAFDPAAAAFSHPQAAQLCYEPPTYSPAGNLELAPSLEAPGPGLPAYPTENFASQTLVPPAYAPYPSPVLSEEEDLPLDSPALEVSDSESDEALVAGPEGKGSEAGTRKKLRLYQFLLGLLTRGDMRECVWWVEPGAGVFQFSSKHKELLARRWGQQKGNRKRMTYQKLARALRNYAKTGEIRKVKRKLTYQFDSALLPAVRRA
# How it was run: as §1
# ELK3 = target: T6, ELK3 (Homo sapiens, UniProt P41970 1-407); conditions: protein: recombinant; tags: N-terminal GST; dsDNA, one strand shown
# T6 sequence: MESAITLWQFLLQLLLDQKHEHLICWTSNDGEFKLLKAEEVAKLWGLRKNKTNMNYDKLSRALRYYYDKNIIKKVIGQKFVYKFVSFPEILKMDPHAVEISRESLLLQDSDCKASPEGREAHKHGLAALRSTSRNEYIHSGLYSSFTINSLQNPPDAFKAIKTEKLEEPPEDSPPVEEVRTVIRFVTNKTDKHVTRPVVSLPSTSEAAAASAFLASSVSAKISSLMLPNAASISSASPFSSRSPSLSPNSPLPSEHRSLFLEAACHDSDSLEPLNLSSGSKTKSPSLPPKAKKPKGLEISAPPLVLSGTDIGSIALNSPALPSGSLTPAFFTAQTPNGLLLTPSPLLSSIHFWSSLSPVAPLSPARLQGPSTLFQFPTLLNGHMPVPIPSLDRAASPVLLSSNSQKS
# How it was run: as §1
# FEV = target: T7, FEV (Homo sapiens, UniProt Q99581 1-238); conditions: protein: recombinant; tags: N-terminal GST; dsDNA, one strand shown
# T7 sequence: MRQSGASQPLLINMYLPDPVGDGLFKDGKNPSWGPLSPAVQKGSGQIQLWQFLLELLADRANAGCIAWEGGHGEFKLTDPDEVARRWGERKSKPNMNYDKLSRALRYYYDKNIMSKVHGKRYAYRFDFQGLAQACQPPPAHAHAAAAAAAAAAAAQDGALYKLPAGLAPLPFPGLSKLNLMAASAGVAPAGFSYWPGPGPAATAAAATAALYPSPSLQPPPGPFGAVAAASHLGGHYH
# How it was run: as §1
# ETV5 = ETV5 (Homo sapiens, UniProt P41161 1-510); conditions: protein: recombinant; tags: N-terminal GST; dsDNA, one strand shown
# Chain of ETV5 (P41161 whole entry): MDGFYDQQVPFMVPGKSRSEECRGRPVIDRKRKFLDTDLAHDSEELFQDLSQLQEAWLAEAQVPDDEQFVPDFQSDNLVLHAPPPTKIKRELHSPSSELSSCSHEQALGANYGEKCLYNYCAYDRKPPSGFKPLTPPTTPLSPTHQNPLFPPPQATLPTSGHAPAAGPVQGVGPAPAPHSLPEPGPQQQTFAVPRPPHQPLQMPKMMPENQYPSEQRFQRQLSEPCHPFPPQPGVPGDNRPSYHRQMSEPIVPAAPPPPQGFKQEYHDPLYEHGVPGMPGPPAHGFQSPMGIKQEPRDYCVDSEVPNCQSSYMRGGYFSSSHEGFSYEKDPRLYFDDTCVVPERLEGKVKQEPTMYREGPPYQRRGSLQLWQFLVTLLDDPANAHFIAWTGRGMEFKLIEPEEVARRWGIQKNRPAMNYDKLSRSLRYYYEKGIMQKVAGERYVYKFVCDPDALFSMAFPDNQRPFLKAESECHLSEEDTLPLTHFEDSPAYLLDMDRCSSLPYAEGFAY
# How it was run: as §1
# HSF1 = HSF1 (Homo sapiens, UniProt Q00613 1-529); conditions: protein: recombinant; tags: N-terminal GST; chain copies: 3; dsDNA, one strand shown
# Chain of HSF1 (Q00613 whole entry): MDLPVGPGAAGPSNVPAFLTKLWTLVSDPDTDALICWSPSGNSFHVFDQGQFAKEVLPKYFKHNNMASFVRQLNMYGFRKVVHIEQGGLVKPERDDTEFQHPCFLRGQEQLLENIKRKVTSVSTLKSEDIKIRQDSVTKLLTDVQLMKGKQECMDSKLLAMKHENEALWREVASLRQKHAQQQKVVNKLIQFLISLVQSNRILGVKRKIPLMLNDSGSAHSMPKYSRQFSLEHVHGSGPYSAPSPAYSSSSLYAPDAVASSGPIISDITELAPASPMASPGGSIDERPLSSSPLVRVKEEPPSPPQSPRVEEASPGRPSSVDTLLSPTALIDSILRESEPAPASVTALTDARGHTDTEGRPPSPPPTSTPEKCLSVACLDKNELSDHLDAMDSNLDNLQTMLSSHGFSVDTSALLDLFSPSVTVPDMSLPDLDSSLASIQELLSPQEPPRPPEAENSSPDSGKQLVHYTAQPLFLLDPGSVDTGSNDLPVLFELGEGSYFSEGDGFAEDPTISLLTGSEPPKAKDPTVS
# How it was run: as §1
# SPIC = target: T8, SPIC (Homo sapiens, UniProt Q8N5J4 1-248); conditions: protein: recombinant; tags: N-terminal GST; dsDNA, one strand shown
# T8 sequence: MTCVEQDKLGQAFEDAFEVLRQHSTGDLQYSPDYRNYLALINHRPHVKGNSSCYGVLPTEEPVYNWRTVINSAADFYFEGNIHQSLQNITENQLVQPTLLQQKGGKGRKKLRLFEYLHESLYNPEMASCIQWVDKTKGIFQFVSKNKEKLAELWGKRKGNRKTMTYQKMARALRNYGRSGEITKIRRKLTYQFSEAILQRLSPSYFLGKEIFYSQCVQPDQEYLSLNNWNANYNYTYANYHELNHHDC
# How it was run: as §1
# ELF4 = ELF4 (Homo sapiens, UniProt Q99607 1-663); conditions: protein: recombinant; tags: N-terminal GST; dsDNA, one strand shown
# Chain of ELF4 (Q99607 whole entry): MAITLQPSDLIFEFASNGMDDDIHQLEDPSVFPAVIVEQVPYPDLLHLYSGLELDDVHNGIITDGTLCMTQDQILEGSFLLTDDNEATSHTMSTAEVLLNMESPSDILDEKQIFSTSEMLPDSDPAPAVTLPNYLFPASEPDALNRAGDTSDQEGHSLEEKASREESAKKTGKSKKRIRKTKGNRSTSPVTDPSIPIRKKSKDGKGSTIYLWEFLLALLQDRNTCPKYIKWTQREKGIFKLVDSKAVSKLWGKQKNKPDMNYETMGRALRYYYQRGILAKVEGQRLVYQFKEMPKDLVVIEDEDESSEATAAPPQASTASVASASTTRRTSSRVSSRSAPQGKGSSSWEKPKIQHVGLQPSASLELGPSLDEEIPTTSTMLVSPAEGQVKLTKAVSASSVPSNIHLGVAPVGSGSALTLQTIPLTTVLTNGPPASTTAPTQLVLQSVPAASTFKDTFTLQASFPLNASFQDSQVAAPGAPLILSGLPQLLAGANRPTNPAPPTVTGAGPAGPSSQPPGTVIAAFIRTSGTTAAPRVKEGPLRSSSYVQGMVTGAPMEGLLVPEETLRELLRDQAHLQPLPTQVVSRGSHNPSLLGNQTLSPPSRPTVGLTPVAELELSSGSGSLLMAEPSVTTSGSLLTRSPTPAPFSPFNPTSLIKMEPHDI
# How it was run: as §1
# ELK4 = target: T9, ELK4 (Homo sapiens, UniProt P28324-2 1-405); conditions: protein: recombinant; tags: N-terminal GST; dsDNA, one strand shown
# T9 sequence: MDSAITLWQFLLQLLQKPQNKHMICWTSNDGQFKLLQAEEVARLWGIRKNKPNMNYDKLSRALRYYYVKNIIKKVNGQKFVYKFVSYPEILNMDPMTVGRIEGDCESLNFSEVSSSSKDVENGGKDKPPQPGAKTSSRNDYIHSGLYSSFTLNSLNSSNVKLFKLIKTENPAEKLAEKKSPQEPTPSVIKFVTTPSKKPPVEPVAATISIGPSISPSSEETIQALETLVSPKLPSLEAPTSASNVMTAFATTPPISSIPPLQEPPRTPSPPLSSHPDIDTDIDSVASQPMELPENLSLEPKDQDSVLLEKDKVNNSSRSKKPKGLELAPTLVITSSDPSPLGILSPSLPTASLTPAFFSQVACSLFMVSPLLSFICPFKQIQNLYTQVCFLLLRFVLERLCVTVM
# How it was run: as §1
# ETV2 = target: T10, ETV2 (Homo sapiens, UniProt O00321 1-342); conditions: protein: recombinant; tags: N-terminal GST; dsDNA, one strand shown
# T10 sequence: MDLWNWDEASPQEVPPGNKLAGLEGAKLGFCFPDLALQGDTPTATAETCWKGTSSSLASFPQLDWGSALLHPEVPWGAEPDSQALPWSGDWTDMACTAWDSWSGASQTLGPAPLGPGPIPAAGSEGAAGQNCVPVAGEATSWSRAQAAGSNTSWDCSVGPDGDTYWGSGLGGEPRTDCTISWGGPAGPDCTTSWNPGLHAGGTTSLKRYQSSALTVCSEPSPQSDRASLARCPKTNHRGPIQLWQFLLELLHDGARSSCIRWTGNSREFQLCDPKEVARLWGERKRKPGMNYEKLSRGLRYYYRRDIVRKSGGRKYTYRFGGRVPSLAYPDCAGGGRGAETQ
# How it was run: as §1
# ELF3 = target: T11, ELF3 (Homo sapiens, UniProt P78545 1-371); conditions: protein: recombinant; tags: N-terminal GST; dsDNA, one strand shown
# T11 sequence: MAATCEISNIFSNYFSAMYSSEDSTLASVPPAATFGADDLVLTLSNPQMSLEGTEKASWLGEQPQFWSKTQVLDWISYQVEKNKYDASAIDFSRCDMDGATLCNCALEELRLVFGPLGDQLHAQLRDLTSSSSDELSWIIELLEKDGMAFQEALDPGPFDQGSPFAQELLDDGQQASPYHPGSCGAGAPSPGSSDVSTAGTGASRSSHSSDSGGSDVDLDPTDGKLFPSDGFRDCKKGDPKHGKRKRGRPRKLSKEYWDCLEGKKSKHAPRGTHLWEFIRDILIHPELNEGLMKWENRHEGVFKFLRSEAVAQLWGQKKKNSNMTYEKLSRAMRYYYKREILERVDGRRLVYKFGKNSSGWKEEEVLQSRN
# How it was run: as §1
# CRX = CRX (Homo sapiens, UniProt O43186 1-299); conditions: protein: recombinant; tags: N-terminal GST; dsDNA, one strand shown
# Chain of CRX (O43186 whole entry): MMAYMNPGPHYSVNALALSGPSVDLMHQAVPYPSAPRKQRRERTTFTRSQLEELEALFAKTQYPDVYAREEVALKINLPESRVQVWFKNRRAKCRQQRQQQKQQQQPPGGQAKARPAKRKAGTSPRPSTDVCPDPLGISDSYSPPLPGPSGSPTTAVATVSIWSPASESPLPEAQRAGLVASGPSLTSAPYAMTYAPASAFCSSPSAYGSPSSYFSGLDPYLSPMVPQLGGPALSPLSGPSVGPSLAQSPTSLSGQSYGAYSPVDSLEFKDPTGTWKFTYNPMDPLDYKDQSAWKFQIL
# How it was run: as §1
# ETV1 = ETV1 (Homo sapiens, UniProt P50549 1-477); conditions: protein: recombinant; tags: N-terminal GST; dsDNA, one strand shown
# Chain of ETV1 (P50549 whole entry): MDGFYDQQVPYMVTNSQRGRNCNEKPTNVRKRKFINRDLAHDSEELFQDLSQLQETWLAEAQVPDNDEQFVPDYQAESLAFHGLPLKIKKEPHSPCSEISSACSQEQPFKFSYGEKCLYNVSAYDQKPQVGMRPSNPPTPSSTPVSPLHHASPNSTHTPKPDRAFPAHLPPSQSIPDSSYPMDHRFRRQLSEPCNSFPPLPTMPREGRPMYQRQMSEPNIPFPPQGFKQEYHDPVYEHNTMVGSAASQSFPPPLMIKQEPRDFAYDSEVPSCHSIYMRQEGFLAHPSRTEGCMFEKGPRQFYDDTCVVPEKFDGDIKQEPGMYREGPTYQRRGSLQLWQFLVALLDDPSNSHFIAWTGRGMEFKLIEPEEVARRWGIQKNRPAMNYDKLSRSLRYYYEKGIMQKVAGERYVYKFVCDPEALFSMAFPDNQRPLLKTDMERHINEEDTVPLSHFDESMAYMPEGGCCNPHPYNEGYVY
# How it was run: as §1
sequence,measurement,setting,value
ACGCTA,binding signal,FLI1,"1.14 fold enrichment (6-mer frequency, TF over GST control)"
same,binding signal,ELK1,"1.18 fold enrichment (6-mer frequency, TF over GST control)"
same,binding signal,GABPA,"1.14 fold enrichment (6-mer frequency, TF over GST control)"
same,binding signal,ERG,"1.2 fold enrichment (6-mer frequency, TF over GST control)"
same,binding signal,ELF1,"1.15 fold enrichment (6-mer frequency, TF over GST control)"
same,binding signal,EHF,"1.1 fold enrichment (6-mer frequency, TF over GST control)"
same,binding signal,SPI1,"1.19 fold enrichment (6-mer frequency, TF over GST control)"
same,binding signal,SPIB,"1.07 fold enrichment (6-mer frequency, TF over GST control)"
same,binding signal,ELK3,"1.27 fold enrichment (6-mer frequency, TF over GST control)"
same,binding signal,FEV,"1.13 fold enrichment (6-mer frequency, TF over GST control)"
same,binding signal,ETV5,"1.17 fold enrichment (6-mer frequency, TF over GST control)"
same,binding signal,HSF1,"1.12 fold enrichment (6-mer frequency, TF over GST control)"
same,binding signal,SPIC,"1.09 fold enrichment (6-mer frequency, TF over GST control)"
same,binding signal,ELF4,"1.25 fold enrichment (6-mer frequency, TF over GST control)"
same,binding signal,ELK4,"1.06 fold enrichment (6-mer frequency, TF over GST control)"
same,binding signal,ETV2,"1.28 fold enrichment (6-mer frequency, TF over GST control)"
same,binding signal,ELF3,"1.17 fold enrichment (6-mer frequency, TF over GST control)"
same,binding signal,CRX,"1.18 fold enrichment (6-mer frequency, TF over GST control)"
same,binding signal,ETV1,"1.09 fold enrichment (6-mer frequency, TF over GST control)"
